From PubChem BioAssay AID1030 (National Center for Advancing Translational Sciences (NCATS), 2008)
About 16,000 (7.3%) of roughly 220,000 compounds were called active. A call without a number means that no potency is given here. Another 25% or so got no clear call; they are omitted. The call rests on the fitted dose curve; in most records, active means well fitted inhibition curve with a large enough effect (not every such curve was filed as active); inconclusive means small, poorly fitted or top-dose-only effect, or another doubt; inactive means no such curve, though single readings can be large or run the other way. For the sample, actives were picked, then their nearest neighbours and some compounds at random.

The molecules below were run against Aldehyde dehydrogenase 1A1 (Homo sapiens) (UniProt P00352) (assay: qHTS Assay for Inhibitors of Aldehyde Dehydrogenase 1 (ALDH1A1)). Details: Purified ALDH1A1, NADH fluorescence, propionaldehyde substrate; series mostly up to 75.3 µM.
Potency means the concentration at half of the fitted maximal effect.

Sequence of Aldehyde dehydrogenase 1A1 (Homo sapiens) (P00352 whole entry, looked up): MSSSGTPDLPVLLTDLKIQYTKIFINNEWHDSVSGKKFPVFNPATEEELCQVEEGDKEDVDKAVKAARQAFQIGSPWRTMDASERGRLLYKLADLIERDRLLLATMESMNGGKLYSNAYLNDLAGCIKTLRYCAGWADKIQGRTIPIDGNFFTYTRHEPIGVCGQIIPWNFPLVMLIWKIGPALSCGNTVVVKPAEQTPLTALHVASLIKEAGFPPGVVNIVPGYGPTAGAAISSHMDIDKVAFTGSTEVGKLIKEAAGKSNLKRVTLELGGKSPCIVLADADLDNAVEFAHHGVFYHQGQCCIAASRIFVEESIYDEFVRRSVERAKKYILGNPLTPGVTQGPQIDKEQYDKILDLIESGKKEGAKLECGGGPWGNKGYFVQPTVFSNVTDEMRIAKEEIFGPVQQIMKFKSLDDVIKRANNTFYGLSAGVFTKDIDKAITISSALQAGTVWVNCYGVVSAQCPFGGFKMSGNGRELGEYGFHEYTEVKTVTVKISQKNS

SMILES | Potency | activity, negative = inhibition
COc1ccccc1C1CCN(c2ccc([N+](=O)[O-])cn2)CC1 | inactive | 
CCOC(=O)C1=C(C)Nc2sc(C(=O)c3ccc(Br)cc3)c(N)c2C1c1ccc(C(=O)OC)cc1 (centres undefined) | inactive | 
O=C(CCc1nnc(CCCCc2ccccc2)o1)NC(c1cccnc1)C(F)(F)F (centres undefined) | inactive | 
CN(C)S(=O)(=O)c1cccc(NC(=S)N/N=C/C(=O)c2ccccc2)c1 | 8.91 µM (active) | 
Cn1nnnc1SCC(=O)NNC(=O)c1ccc(Br)cc1 | inactive | 
O=C1NC(c2cccc(Cl)c2)Nc2ccccc21 (centres undefined) | inactive | 
Cc1cc(C)nc(SCC(=O)N(C)C)n1 | inactive | 
CCOC(=O)C1(CCOc2ccccc2)CCN(C(=O)c2cncs2)CC1 | inactive | 
CC(Nc1nc(N2CCCC2)nc2ccccc12)c1ccccc1 (centres undefined) | inactive | 
Cc1[nH]c2c(C(=O)N3CCCC(CCC(=O)NCc4ccccc4F)C3)cccc2c1C (centres undefined) | inactive | 
CN(C)NC(=O)C(NC(=O)c1ccc(N)cc1)C12CC3CC(CC(C3)C1)C2 (centres undefined) | inactive | 
CC(C)(C)C1C/C(=C/c2ccco2)C(=O)/C(=C/c2ccco2)C1 (centres undefined) | 7.94 µM (active) | 
CC(C(=O)NC1CCCC1)N(c1ccc(Oc2ccccc2)cc1)S(C)(=O)=O (centres undefined) | inactive | 
CCN(CC(=O)NC(=O)NCc1ccccc1)Cc1nc2ccccc2c(=O)[nH]1 | inactive | 
O=C(Nc1ccncc1)c1ccccc1[N+](=O)[O-] | inactive | 
Cc1cccc(OC(=O)c2sc3ncn(C)c(=O)c3c2C)c1 | inactive | 
O=C(N/C(=C\c1ccc(F)cc1)C(=O)N1CCCCCC1)c1ccccc1 | inactive | 
CCNC(=O)N1c2ccccc2Sc2ccccc21 | inactive | 
CC(=O)/C(C)=N/O | inactive | 
CCOC(=O)c1ccc(CS(=O)c2ccc(Cl)cc2)o1 (centres undefined) | 2.82 µM (active) | 
COC(=O)C(C)Sc1nc2c(c(=O)n(C)c(=O)n2C)n1Cc1cccc(C)c1 (centres undefined) | 12.6 µM (active) | 
O=C(COc1ccc(NC(=O)c2ccccc2[N+](=O)[O-])cc1)c1ccc(F)cc1 | inactive | 

SMILES | Potency | activity, negative = inhibition
S=c1[nH]nc(NCCc2ccccc2)s1 | 12.6 µM (active) | 
COc1ccc(-c2nc3c(c4c2C[C@H](c2ccccc2)OC4)CN(C(=O)c2ccco2)CC3)c(C)c1 | 1.78 µM (active) | 
COc1ccc(C2CC(c3cccs3)Nc3nnnn32)cc1 (centres undefined) | inactive | 
Cc1cccc(-n2cc(CN3CCN(C(=O)c4ncn[nH]4)CC3)c(-c3cccc(F)c3)n2)c1 | inactive | 
CCOC(=O)C1=C(C)NC(C)=C(C(=O)OCC)C1c1ccccn1 | inactive | 
CCOC(=O)c1sc(-c2cccc([N+](=O)[O-])c2)cc1N | inactive | 
COc1ccc(NC(=O)C(C)SCc2ccccc2)cc1 (centres undefined) | inactive | 
C=CCNC(=O)/C(=C\c1cccc([N+](=O)[O-])c1)NC(=O)c1ccccc1 | inactive | 
COc1ccc(OCc2ccc(-c3nc4ccccc4c(=O)n3N)o2)cc1 | inactive | 
CCCOc1ccccc1C1CC(=O)Nc2cc3c(cc21)OCO3 (centres undefined) | inactive | 
COC(=O)c1cc(NC(=O)c2cccnc2)ccc1N1CCOCC1 | inactive | 
CCOC(=O)C1=C(CN2CCc3ccccc32)NC(=O)NC1c1cccc([N+](=O)[O-])c1 (centres undefined) | inactive | 
CCSc1ncnc2c(C#N)c3n(c12)CCCCC3 | 12.6 µM (active) | 
CC(=O)c1ccc(S(=O)(=O)Nc2ccc(C(=O)NCC(c3ccccc3)N(C)C)cc2)cc1 (centres undefined) | 2.82 µM (active) | 
CCOC(=O)C1=C(C)NC(=S)NC1c1cccs1 (centres undefined) | 3.16 µM (active) | 
CCCCCCCCC(=O)NCCOc1ccccc1 | inactive | 
CC(=O)Nc1ccc(S(=O)(=O)Oc2ccc(/C=N/N=C3/NC(=O)C(CC(=O)O)S3)cc2)cc1 (centres undefined) | inactive | 
Cc1cc(C)c(NC(=S)N2CCCC2C(=O)O)c(C)c1 (centres undefined) | 22.4 µM (active) | 
CCOC(=O)C(C(=O)OCC)C(C#N)c1ccccc1 (centres undefined) | inactive | 
COc1ccc(SCc2noc(C(=O)NCC3CCCO3)c2C(=O)O)cc1 (centres undefined) | inactive | 
CCOc1cc(NC(=O)c2ccccn2)c(OCC)cc1NC(=O)c1ccc(OC)cc1 | inactive | 
COc1cccc(Cn2c(=O)c(-c3cc(F)cc(F)c3)nc3cnc(OC)nc32)c1 | inactive | 

SMILES | Potency | activity, negative = inhibition
Cc1cc(NC(=O)CSc2nc3cc(Cl)ccc3c(=O)n2Cc2ccco2)no1 | inactive | 
COC(=O)C(NS(=O)(=O)c1ccc(F)cc1)c1ccccc1 (centres undefined) | inactive | 
CC(O)C(NS(=O)(=O)c1ccc(Cl)cc1)C(=O)OCc1cc([N+](=O)[O-])cc2c1OCOC2 (centres undefined) | inactive | 
Cc1nn2cc(-c3ccc(Cl)cc3)cnc2c1Br | inactive | 
NC1=C([N+](=O)[O-])C(c2ccccc2)C2=C(CCCC2=O)O1 (centres undefined) | inactive | 
O=C1C(=O)N(c2ccccc2)c2ccccc21 | 6.31 µM (active) | 
O=C(COC(=O)CNS(=O)(=O)c1ccccc1)NC12CC3CC(CC(C3)C1)C2 | inactive | 
CC1CCN(C(=S)c2cccc(O)c2)CC1 | 31.6 µM (active) | 
Cc1nc2ccccc2c2oc(C(=O)NCCCN3CCC(C)CC3)cc12 | inactive | 
CN(C)S(=O)(=O)c1cccc(NC(=O)COC(=O)c2cc(=O)[nH]c(=O)[nH]2)c1 | inactive | 
O=C(CSc1nc2cc3c(cc2c(=O)n1CCC1=CCCCC1)OCO3)NCc1ccco1 | inactive | 
CC(C)NC(=O)NC(=O)COC(=O)c1ccc(NC(=O)CC#N)cc1 | inactive | 
CCOC(=O)c1sc(NC(=O)c2ccncc2)nc1C | inactive | 
CC(CC(=O)Nc1ccccc1)n1ccnc1 (centres undefined) | inactive | 
CC/C=C\C/C=C\C/C=C\C/C=C\C/C=C\C/C=C\CCC(=O)NCCc1ccc(O)c(O)c1 | inactive | 
O=C(Nc1ccc(CSc2ccccc2)cc1)c1ccc(CN2CCOCC2)cc1 | inactive | 
Cn1c(=O)[nH]c(=O)c2c1nc(N1CCCCCC1)n2CC(=O)c1ccccc1 | inactive | 
CCc1ccc2c(c1)C1(NN=C(c3ccccc3)S1)C(=O)N2 (centres undefined) | 28.2 µM (active) | 
CC(CC(=O)C1C(C)C=CCC1(C)C)NNC(N)=O (centres undefined) | inactive | 
O=c1c2ccccc2oc2nc3n(c(=O)c12)CCCS3 | 25.1 µM (active) | 
O=C(Oc1cccc(O)c1)C1CCCCC1 | inactive | 
Cc1cnc(C(=O)OCC(=O)NCCCc2ccccc2)cn1 | inactive | 

SMILES | Potency | activity, negative = inhibition
O=C(c1ccccc1)c1ccc2nc(N3CCCCC3)c3nncn3c2c1 | 12.6 µM (active) | 
Cc1[nH]c2ccccc2c1CCN(Cc1cccs1)C(=S)NC(C)(C)C | inactive | 
C=CCn1c2ccccc2c2nnc(SCc3[nH]c(=O)[nH]c3C(=O)CCCCC(=O)OCC)nc21 | 10 µM (active) | 
O=C(O)CSc1nccc2ccccc12 | inactive | 
O=C(c1ccc(S(=O)(=O)c2ccccc2)cc1)N1CCCCCC1 | inactive | 
Cc1onc(-c2c(Cl)cccc2Cl)c1C(=O)c1c[nH]c(C(=O)NC2CC2)c1 | inactive | 
CCCCC(CC)CNC(=O)CCCCn1c(=O)[nH]c2ccsc2c1=O (centres undefined) | inactive | 
Cc1ccnc(SCC(N)=O)n1 | inactive | 
Cn1cnnc1Sc1ccc(CN2CCN(C3CCCC3)C(CCO)C2)o1 (centres undefined) | inactive | 
Cc1ccc2c(C(=O)CN3CCCC3)c(C)[nH]c2c1 | inactive | 
O=C(/C=C/c1ccc(OCc2c(F)cccc2Cl)cc1)N1CCOCC1 | inactive | 
Cc1cccc(NC(=O)c2ccc3nsnc3c2)c1C | inactive | 
COC(=O)C(CC(=O)Nc1cc(C)ccc1C)Nc1ccccc1OC (centres undefined) | inactive | 
CN(CC(=O)Nc1ccccc1[N+](=O)[O-])Cc1ccc(Br)cc1 | inactive | 
COc1ccc(F)cc1C(=O)C1CCCN(C(=O)CCc2ccccn2)C1 (centres undefined) | inactive | 
CC(N=Cc1nc(-c2ccccc2)oc1O)c1ccccc1 (centres undefined) | inactive | 
NS(=O)(=O)c1ccc(NC(=S)NNC(=O)c2cccs2)cc1 | 12.6 µM (active) | 
O=C(CN1CCCCCC1)NCCN1C(=O)S/C(=C\c2ccccc2Cl)C1=O | inactive | 
COC(=O)c1ccc(CSc2nncn2N)cc1 | inactive | 
Cc1ccc(NC(=O)C2CCCN(S(=O)(=O)c3c(C)noc3C)C2)c(C)c1 (centres undefined) | inactive | 
Cc1nc2nc[nH]n2c(=O)c1C/C=C/c1ccccc1 | inactive | 
Cc1cc(C)cc(OCC(=O)NNC(=O)CCN2C(=O)c3ccccc3C2=O)c1 | inactive | 

SMILES | Potency | activity, negative = inhibition
COC(=O)C1=C(C(=O)OC)[C@@H]2N(C)c3ccccc3[C@@]23C[C@@H](C(=O)OC)N(S(=O)(=O)c2cccs2)C3=N1 |  | 0.268% [at 13.5 µM] (inactive)
C/C=C/C=C/C(=O)OCC(=O)Nc1ccc(Cl)cc1 | inactive | 
Cc1cc(NC(=O)CSc2nnc(Nc3ccccc3F)s2)no1 | inactive | 
COc1ccc(CCNC(=O)CSc2nnc3ccc(-c4ccncc4)nn23)cc1 | inactive | 
O=C(O)CSc1nnc(-c2ccc3c(c2)OCO3)n1-c1ccccc1 | inactive | 
Cc1cc(NC(=O)c2cccc(N3C(=O)CCC3=O)c2)no1 | 28.2 µM (active) | 
O=C(CCSc1ccccc1)N1CCN(c2ccccc2F)CC1 | inactive | 
C=CCn1c(CCNC(=O)c2ccccc2F)nnc1SCC(=O)Nc1ccc(OC)cc1 | inactive | 
CN(C)/N=C/c1cc(Cl)cc([N+](=O)[O-])c1O | inactive | 
CCN(CC)S(=O)(=O)c1ccc(N2CCOCC2)c(NC(=O)C2COc3ccccc3O2)c1 (centres undefined) | inactive | 
O=C(O)c1cccc(S(=O)(=O)NCCO)c1 |  | -6.88% [at 13.5 µM] (inactive)
Cc1cccc(C)c1NC(=O)CSc1ccc([N+](=O)[O-])cn1 | inactive | 
COc1ccccc1NC(=O)CCSc1nnc(-c2ccc(O)cc2)o1 | inactive | 
COc1ccccc1C(=O)CSc1cccc[n+]1[O-] | 14.1 µM (active) | 
CCOc1ccc(C(=O)Nc2cc(OC)ccc2OC)cc1 | inactive | 
CC1(C)CC(=O)C(C2c3ccccc3S(=O)(=O)c3ccccc32)C(=O)C1 | inactive | 
COc1ccccc1N1CCN(CC(=O)NCCc2ccc(S(N)(=O)=O)cc2)CC1 | inactive | 
CCCCCCSc1nsc(N)n1 | inactive | 
COc1ccc(OC)c(NC(=O)CN(Cc2ccc(Cl)cc2)S(C)(=O)=O)c1 | inactive | 
O=c1cc(-c2ccccc2)nc(N2CCCCC2)[nH]1 | inactive | 
COc1ccc(NS(=O)(=O)c2cc(NC(=O)C3CCCCC3)ccc2N2CCOCC2)cc1 | 2.51 µM (active) | 
